Consider 23 molecules from PubChem BioAssay (Tox21).

Unmarked numbers belong to inactive results. Records with an inconclusive call do not appear. Calls of active or inactive are those of the source. Unless noted, calls follow the shape of the dose curve; as a rule, active = well fitted curve in the direction sought with a large enough effect in the repeat runs; inconclusive = weak or mixed curves; inactive = no such curve, though single readings can be large; an effect the other way counts as inactive or inconclusive.

The nature of assay [1]: qHTS assay for small molecule agonists of the p53 signaling pathway (AID 651631; calls by dose curve; also: nearly all actives have a fitted effect of over 15% in size). The procedure, abridged:
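HCT-116 cells carrying a stable p53 response element–beta-lactamase reporter were plated, rested 5 h at 37 °C, then exposed to compound in DMSO for 16 h at 37 °C; reporter activity was read as FRET substrate fluorescence after 2 h at room temperature.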
On the technique in general: In qHTS, concentration-response curves come from the screen itself.

Assay [2] is described as follows: qHTS assay for small molecules that induce genotoxicity in human embryonic kidney cells expressing luciferase-tagged ATAD5 (AID 651632). Also: nearly all actives have a fitted effect of over 15% in size. Also: potency is read from the fitted curve at half-maximal effect. In outline: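 ATAD5-luc HEK293T, 2,000 cells/well; cpd or DMSO pin-transferred; 16 hr, 37C/5% CO2; Amplite 30 min RT; luminescence.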
The nature of assay [3]: qHTS assay for small molecule agonists of the p53 signaling pathway - cell viability (AID 651633; calls by dose curve; also: series mostly up to about 83 µM; nearly all actives have a fitted effect of over 30% in size). The procedure, abridged: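 p53RE-bla cells were treated with compound for 16 hours at 37 C. Cytotoxicity was then measured as CellTiter-Glo luminescence after 30 min at room temperature.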
A short description of assay [4]: qHTS assay for small molecules that induce genotoxicity in human embryonic kidney cells expressing luciferase-tagged ATAD5 - cell viability (AID 651634; calls by dose curve; also: nearly all actives have a fitted effect of over 25% in size). The procedure, abridged:
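Fluorescence from CellTiter-Fluor, reporting protease activity within live cells, served as the viability read-out. HEK293T cells carrying luciferase-tagged ATAD5 had been treated with compound for 15.5 hr at 37C.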

Assay [5] in a line: qHTS assay for small molecule disruptors of the mitochondrial membrane potential - cell viability (AID 720634; calls by dose curve;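 also: human HepG2 liver cancer cells; series mostly up to about 83 µM; nearly all actives have a fitted effect of over 20% in size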). In outline: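 Cells: HepG2, 2,000/well, attached overnight. Compound 1 hr, 37 C/5% CO2. +m-MPI dye, +CellTiter-Glo 30 min RT. Readout: luminescence (ATP).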
The nature of assay [6]: qHTS assay for small molecule disruptors of the mitochondrial membrane potential (AID 720635). In outline:
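HepG2 cells exposed to compound 1 hr at 37C, then Mito-MPS dye 30 min. Ratio read of aggregate (540/590 nm) versus monomer (490/535 nm) fluorescence.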

Assay [7] can be described thus: qHTS assay to test for compound auto fluorescence at 590 nm (red) in HepG2 cells (AID 720674). The procedure, abridged:
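HepG2 cells, 2,000 per well in MEM with 10% FBS, attached overnight at 37 C, then got 23 nL compound or DMSO. After 1 hr at 37 C, 5% CO2, red fluorescence was read at 540/590 nm against Rose Bengal sodium as reference.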

Assay [8] in a line: qHTS assay to test for compound auto fluorescence at 535 nm (green) in HepG2 cells (AID 720675).
Assay [9] can be described thus: qHTS assay to test for compound auto fluorescence at 460 nm (blue) in HEK293 cells (AID 720678). In outline: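 Blue-channel (Ex/Em 405/460 nm) intensity measured in HEK293 cultures after overnight compound exposure at 37C; signal expressed relative to triamterene. Cells plated 2,000 per well in 10% dialyzed FBS medium and allowed 4-5 hr to attach.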
Assay [10] can be described thus: qHTS assay to test for compound auto fluorescence at 590 nm (red) in HEK293 cells (AID 720679). The procedure, abridged:
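Red-channel autofluorescence (Ex/Em 540/590 nm; Rose Bengal sodium reference) was measured after overnight 37C, 5% CO2 exposure of attached HEK293 cells, 2,000 per well in medium with 10% dialyzed FBS.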
% is scaled to controls: 0 for no effect and ±100 for the full control effect.

On to `c1ccc2c(c1)ccc1c3ccccc3ccc21`, for which the result in assay [1], in [3], in assay [5], in assay [7], in assay [8] and in [9] was inactive. The molecule was called inactive in assay [10]. The Potency in assay [2] is 881 nM (active). Moreover, the Potency entry in assay [4] and in assay [6] was “inactive” each time.

On to `CCCCCCCCOS(=O)(=O)O`, for which the outcome in [1], in assay [3], in assay [5], in assay [7], in assay [8] and in [9] was inactive. Besides, the outcome in assay [10] was inactive. The Potency result in [2], in assay [4] and in [6] was “inactive” each time.

On to `C=COCCOCCOCCOC=C`, for which the call in [1], in assay [3], in assay [5], in [7], in [8] and in [9] was inactive. The outcome in [10] was inactive. Also, the Potency result in [2], in assay [4] and in assay [6] was “inactive” each time.

For the molecule `O=C1CCCC(=O)O1`, the molecule was classed as inactive in assay [1], in [3], in assay [5], in [7], in assay [8] and in assay [9]. Further, the call in [10] was inactive. The Potency entry in assay [2], in assay [4] and in assay [6] was “inactive” each time.

As for `Cc1ccc2c(c1)OCC(=O)CO2`, the call in assay [1], in assay [3], in [5], in assay [7], in assay [8] and in assay [9] was inactive. Also, the call in assay [10] was inactive. Further, the Potency result in assay [2], in [4] and in assay [6] was “inactive” each time.

Take `O=C(OCc1ccccc1)C(=O)OCc1ccccc1`: the result in assay [1], in assay [3], in assay [5], in assay [7], in [8] and in [9] was inactive. The molecule was classed as inactive in assay [10]. Besides, the Potency result in [2], in [4] and in assay [6] was “inactive” each time.

Take `CC(C)=O`: the outcome in [1], in assay [3], in assay [5], in assay [7], in [8] and in [9] was inactive. Also, in assay [10], the molecule was classed as inactive. Further, the Potency entry in assay [2], in assay [4] and in assay [6] was “inactive” in each case.

Turning to `CC(=C(CCOC(=O)C(C)C)SSC(CCOC(=O)C(C)C)=C(C)N(C=O)Cc1cnc(C)nc1N)N(C=O)Cc1cnc(C)nc1N`, the molecule was called inactive in assay [1], in assay [3], in assay [5], in assay [7], in assay [8] and in assay [9]. Moreover, the molecule was called inactive in [10]. Besides, the Potency result in assay [2], in assay [4] and in [6] was “inactive” in each case.

As to `OCCN(CCO)c1cccc(Cl)c1`, the molecule was classed as inactive in assay [1], in assay [3], in [5], in assay [7], in assay [8] and in assay [9]. Besides, the call in [10] was inactive. For the same molecule, the Potency entry in [2], in [4] and in assay [6] was “inactive” each time.

Take `CC(=O)/C=C/C1C(C)=CCC(C)C1(C)C` (stereo unspecified): the molecule was classed as inactive in assay [1], in assay [3], in assay [5], in assay [7], in assay [8] and in assay [9]. The molecule was called inactive in [10]. Further, the Potency entry in [2], in assay [4] and in assay [6] was “inactive” in each case.

Regarding `OCCCCC(O)CO` (stereo unspecified), the call in assay [1], in [3], in assay [5], in assay [7], in [8] and in assay [9] was inactive. For the same molecule, in [10], the result was inactive. In addition, the Potency entry in [2], in assay [4] and in assay [6] was “inactive” throughout.

Turning to `COC(=O)C1CC(=O)C(C(=O)OC)CC1=O` (stereo unspecified), the results for the activation in assay [1] and in [2] were -2.34% [at 8.3 µM] and 2.21% [at 8.08 µM], respectively. The figures for the activity change, negative = cytotoxicity in assay [3] and in assay [5] were 20.9% [at 8.08 µM] and 10.5% [at 8.08 µM], respectively. In assay [4], the activity, negative = cytotoxicity is 31.1% [at 8.08 µM]. Besides, the fluorescence, relative to Rose Bengal in assay [7] was 0.406% [at 3.72 µM]. Moreover, the fluorescence, % of fluorescein control in [8] was 0.0015% [at 3.72 µM]. In addition, the fluorescence, % of triamterene in assay [9] is 1.94% [at 3.72 µM]. In assay [10], the fluorescence, % of fluorescent control is 0.169% [at 3.72 µM].

With `C=Cc1ccccn1`, the outcome in [1], in assay [3], in [5], in assay [7], in assay [8] and in assay [9] was inactive. Besides, in [10], the molecule was classed as inactive. Moreover, the Potency result in assay [2], in assay [4] and in assay [6] was “inactive” throughout.

For `C[C@@H](O)[C@H]1C(=O)N2C(C(=O)O)=C(SCCN=CN)C[C@H]12`, the molecule was called inactive in assay [1], in assay [3] and in assay [5]. Besides, the Potency result in [2], in [4] and in assay [6] was “inactive” throughout. The fluorescence, % of fluorescein control in [8] was -0.19% [at 18.6 µM]. Moreover, the fluorescence, % of triamterene in assay [9] is 1.22% [at 18.6 µM]. The fluorescence, % of fluorescent control in assay [10] was 0.0064% [at 18.6 µM].

For the molecule `CCCC(=O)C(C)=O`, the result in [1], in assay [3], in assay [5], in [7], in [8] and in assay [9] was inactive. Moreover, the result in assay [10] was inactive. Moreover, the Potency result in assay [2] and in assay [4] was “inactive” each time.

With `CN(C)C(=O)CNC(=O)Cc1ccccc1`, the outcome in [1], in [3], in assay [5], in assay [7], in assay [8] and in assay [9] was inactive. Further, in assay [10], the molecule was classed as inactive. For the same molecule, the Potency result in [2], in [4] and in [6] was “inactive” throughout.

With `CCC(C)NC(N)=O` (stereo unspecified), the outcome in [1], in [3], in assay [5], in assay [7], in assay [8] and in assay [9] was inactive. In addition, the result in assay [10] was inactive. Further, the Potency entry in [2] and in assay [4] was “inactive” each time.

Consider `Oc1cn2c(n1)Nc1ccc(Cl)c(Cl)c1C2`, for which the call in assay [1], in assay [3], in assay [5], in assay [8], in assay [9] and in assay [10] was inactive. Moreover, the Potency result in assay [2], in [4] and in assay [6] was “inactive” throughout.

Turning to `CCCCCCCCC(=O)Cl`, the molecule was classed as inactive in assay [1], in assay [3], in assay [5], in assay [7], in assay [8] and in assay [9]. Besides, the result in assay [10] was inactive. For the same molecule, the Potency result in assay [2] and in [4] was “inactive” each time.

For `COCCOCCOCCOCCO`, the outcome in assay [1], in [3], in assay [5], in assay [7], in [8] and in assay [9] was inactive. Besides, the molecule was called inactive in assay [10]. Moreover, the Potency entry in assay [2] and in assay [4] was “inactive” each time.

On to `CCCN1C[C@H](CSC)C[C@@H]2c3cccc4[nH]cc(c34)C[C@H]21`, for which the call in assay [1], in [3], in assay [5], in [7], in [8] and in assay [9] was inactive. The result in assay [10] was inactive. Besides, the Potency result in assay [2], in assay [4] and in assay [6] was “inactive” in each case.

With `CNS(=O)(=O)CCc1ccc2[nH]cc(C3CCN(C)CC3)c2c1`, the result in [1], in assay [3], in assay [5], in assay [7], in assay [8] and in [9] was inactive. In addition, the molecule was classed as inactive in assay [10]. Besides, the Potency result in assay [2] and in assay [4] was “inactive” throughout.

As to `O=C(OCC1(COC(=O)c2cccnc2)CCCC(COC(=O)c2cccnc2)(COC(=O)c2cccnc2)C1O)c1cccnc1`, the molecule was classed as inactive in [1], in assay [3], in assay [5], in assay [8], in assay [9] and in [10]. Besides, the Potency result in assay [2], in [4] and in [6] was “inactive” each time.
